Test results as given in PubChem BioAssay (NCI).
The panel holds about 79,000 compounds, 15% with a hit somewhere; the sample as a whole holds those more often. Unmarked numbers belong to inactive results. Active and inactive are the calls of the source. Cut-off read from the data, not from the text of the source: active = growth inhibition above about 70%; inactive = the rest.

Assay: NCI Yeast Anticancer Drug Screen. Data for the CLN2oe strain (AID 163);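 note: 0% = growth of vehicle-only control cultures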
Details: S. cerevisiae CLN2oe strain, active compounds read high
Method: Growth inhibition of yeast strains with defined genetic alterations is measured as a screen for potential anti-cancer activity. Selected strains with alterations in DNA damage repair or cell cycle control were exposed to compounds and growth inhibition was measured relative to vehicle treated controls. The strain used in this assay is CLN2oe

Row | SMILES | growth inhibition (at 1.2 µM) | growth inhibition (at 3.7 µM) | growth inhibition (at 11.0 µM) | growth inhibition (at 33.0 µM) | growth inhibition (at 100.0 µM)
1 | Cc1ccc(S(=O)(=O)N/N=C/c2c(O)ccc3ccccc23)cc1 | -17% | 8% | 52% | 58% | 71% (active)
2 | CN(C)c1ccc(C(c2ccc(Cl)cc2)c2ccc(N(C)C)cc2)cc1 | -14% | 26% | 26% | 87% (active) | 78% (active)
3 | NCC(O)CSCc1ccc(Cl)cc1 (stereo not given) | -2% | 0% | -2% | 0% | 28%
4 | CC(=O)c1ccc(NCN2C(=O)c3ccccc3C2=O)cc1 | -19% | -32% | -31% | 53% | 82% (active)
5 | O=C1OC(/C=C/c2ccccc2)Sc2ccccc21 (stereo not given) | 0% | 2% | -1% | 3% | 17%
6 | CCOC(=O)C1=C(C)NC(C)=C(C(=O)OCC)C1c1ccc(Cl)cc1 | -4% | -10% | 49% | 83% (active) | 88% (active)
7 | O=C(O)[C@H]1[C@@H](C2CCCCC2)O[C@@H](C2CCCCC2)O[C@H]1C(F)(F)F | -1% | -1% | -13% | -8% | 4%
8 | CC1=NN(C(=O)CC(=O)N(C(=O)c2ccccc2)c2ccc(Cl)cc2)C(=O)C1N=Nc1ccc([N+](=O)[O-])cc1 (stereo not given) | -11% | 6% | 48% | 75% (active) | 77% (active)
